# In the library only some 12% were active in any assay of this set; here they are far more common.
# Sm TGR inh: qHTS Assay for the Inhibitors of Schistosoma Mansoni Peroxiredoxins; Schistosoma mansoni thioredoxin glutathione reductase (TGR), Q962Y6; purified TGR, DTNB reduction, TNB absorbance 405 nm; Potency, µM (titrated, usually from 114 µM), usual class: inhibitors; 360,000 compounds, 3% hits; note: nearly all actives have a fitted effect of over 60% in size
#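 Kinetic colorimetric format: TGR-catalysed, NADPH-driven DTNB reduction monitored via TNB absorbance. Enzyme dispensed at 20 nM; compound exposure 15 min at room temperature before reaction start.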
# Pf growth 96h: Primary qHTS for delayed death inhibitors of the malarial parasite plastid, 96 hour incubation. P. falciparum luciferase reporter growth, 96 h. Potency, µM (titrated, usually from 28.7 µM), usual class: inhibitors. 320,000 compounds, 6.9% hits. AID 504834, 2011
#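 Delayed-death screen, second-generation endpoint: infected erythrocytes, 2% hematocrit, 0.05% parasitemia final; 96 hours at 37 C, 5% CO2; luciferase detection reagent; luminescence decrease equals reduced growth.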
# Pf growth 48h: Primary qHTS for delayed death inhibitors of the malarial parasite plastid, 48 hour incubation. P. falciparum luciferase growth in erythrocytes, 48 h. Potency, µM (titrated, usually from 28.7 µM), usual class: inhibitors. 310,000 compounds, 5.9% hits. AID 504832, 2011
#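 In quantitative HTS format, infected erythrocytes bearing luciferase-reporter parasites were treated for a single generation at 37 C. Luminescence after adding detection reagent served as the growth measure.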
# AmpC inh detg: qHTS Inhibitors of AmpC Beta-Lactamase (assay with detergent); AmpC hydrolysis of nitrocefin, absorbance 480 nm, 0.01% Triton; 370,000 compounds, 0.041% hits; P00811; AID 485294, 2010; Potency, µM (top dose mostly 114 µM), most hits filed as inhibitors; note: nearly all actives have a fitted effect of over 25% in size
# Target sequence (P00811 whole entry, looked up): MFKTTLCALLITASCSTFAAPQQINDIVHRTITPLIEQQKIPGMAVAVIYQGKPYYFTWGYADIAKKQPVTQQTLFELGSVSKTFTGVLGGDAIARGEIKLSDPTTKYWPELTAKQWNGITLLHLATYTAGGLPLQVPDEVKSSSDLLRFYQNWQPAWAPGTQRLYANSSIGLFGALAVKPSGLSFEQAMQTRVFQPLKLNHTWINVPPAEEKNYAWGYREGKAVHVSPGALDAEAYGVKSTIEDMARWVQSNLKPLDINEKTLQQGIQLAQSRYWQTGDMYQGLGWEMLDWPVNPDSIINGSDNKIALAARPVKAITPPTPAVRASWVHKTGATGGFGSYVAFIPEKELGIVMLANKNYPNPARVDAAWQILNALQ
#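 AmpC (5.3 nM in the dispensed reagent) in 20 mM phosphate pH 7.0 with 0.01% (detergent screen) or 0.0001% Triton X-100 was preincubated with compounds for 15 min at room temperature. Nitrocefin was then added from an 800 uM solution, and hydrolysis was followed at 480 nm.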
# SARS PLP yeast: qHTS of Yeast-based Assay for SARS-CoV PLP; S. cerevisiae expressing SARS-CoV PLpro, growth rescue; Potency, µM (series often up to 32.9 µM), most hits filed as activators; 330,000 compounds, 0.19% hits; AID 485353, 2010; calls by dose curve; note: nearly all actives have a fitted effect of over 55% in size
# AmpC no deterg: qHTS Inhibitors of AmpC Beta-Lactamase (assay without detergent) | P00811 | AmpC nitrocefin hydrolysis, absorbance 480 nm, 0.0001% Triton | Potency, µM (titrated, usually from 57.1 µM), usual class: inhibitors | 330,000 compounds, 0.52% hits | AID 485341, 2010; note: nearly all actives have a fitted effect of over 20% in size
#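 20 mM phosphate pH 7.0 + 0.01% (detergent screen) or 0.0001% Triton X-100; 5.3 nM AmpC reagent; cpd preinc 15 min RT; nitrocefin (800 uM stock) to start; A480 q20 s × 4 min; Activity was normalised to no-enzyme and no-compound control wells.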
# Hits are given with their value; 0 = inactive; ? = inconclusive; - = no result shown; [ ] = dose if it differs, or a comment. Unless noted, calls come from the whole dose curve; as a rule, active = well fitted curve in the direction sought with a large enough effect; inconclusive = small, poorly fitted or top-dose-only effect, or another doubt; inactive = no such curve, though single readings can be large; an effect the other way counts as inactive or inconclusive.
SMILES,Sm TGR inh,Pf growth 96h,Pf growth 48h,AmpC inh detg,SARS PLP yeast,AmpC no deterg
COc1ccc(OC)c(-n2c(SCC(C)=O)nnc2-c2cccc(S(=O)(=O)N(C)C)c2)c1,0[11.4 µM],12µM,-,?,0,0
COc1ccc(OCCNC(=O)c2ccc(C)cc2)cc1,0,2.9µM,0,0,0,0
COc1ccc(C2CC(c3cccs3)=NN2C(=O)CN2CCCCC2)cc1 (centres undefined),0,0[5.75 µM],0,0,0,0
Cc1ccc(-n2ncc(C(=O)NCCCN3CCc4ccccc4C3)c2C2CCN(C(=O)OC(C)(C)C)CC2)cc1C,0,-,-,0,-,-
CCN(CC(=O)Nc1cccc(OC)c1)C(=O)c1ccco1,?,0,0,0,0,0
FC(F)(F)c1nc(-c2cccs2)ncc1-c1nnnn1-c1ccc(Cl)cc1,0,0,-,?,0,0
COC(=O)[C@@]1(Cc2ccc(F)cc2)[C@H]2c3cc(C(=O)N(C)C)n(Cc4ccccc4)c3C[C@H]2CN1C(=O)c1ccccc1,0,3.3µM,2.9µM,?,0,0
O=C(C1=C[C@H](C2CC2)C[C@H](OCCCCO)O1)N1CCN(Cc2ccccc2)CC1,25µM,?,0,0,0,0
O=C(/C(N=Nc1cccc(C(F)(F)F)c1)=C(/O)c1cccs1)C(F)(F)F,0,5.2µM,?,0,0,0
O=c1c([N+](=O)[O-])c(N2CCOCC2)c2ccccc2n1-c1ccccc1,0,0,0,0,0,0
CCC(=O)N1CCc2cc(Br)cc(S(=O)(=O)N3CCCCCC3)c21,0,?,2.9µM,0,0,0
CC(=O)c1cccc(S(=O)(=O)N2CCC(C(=O)Nc3cccc(C(=O)NC4CC4)c3)CC2)c1,0,?,?,0,0,0
COc1ccc(CN(C(=O)c2oc3cc(C)c(C)cc3c2C)C2CCS(=O)(=O)C2)cc1OC (centres undefined),0,2.9µM,?,0,0,0
CCN(CC)S(=O)(=O)c1cc(C(=O)n2cccn2)c(Cl)cc1Cl,0,-,?,0,0,0
CCOc1ccc(NC(=O)CN(C)C(=O)c2ccccc2OCc2cccc(C)c2)cc1OCC,0,?,?,0,0,0
O=C(C[n+]1ccccc1)N/N=C/c1cccs1,0,0,0,0,0,0
COc1ccc(CN(C(=O)c2oc3ccccc3c2C)C2CCS(=O)(=O)C2)cc1OC (centres undefined),0,0,?,0,0,0
CCC(=O)N1CCc2cc(Br)cc(S(=O)(=O)N3CCCCC3CC)c21 (centres undefined),0,?,1µM,0,0,0
COC(=O)[C@@]1(Cc2ccc(OC)cc2)[C@H]2c3cc(C(=O)N(C)C)n(C[C@H](O)CO)c3C[C@H]2CN1C(=O)c1ccccc1,0,8.3µM,?,0,0,0
COc1cc(C2CC(c3cccs3)=NN2C(=O)CCl)ccc1OC(F)F (centres undefined),7.9µM,?,?,0,0,0
COc1ccc(-c2nnc(SCc3c(C)noc3C)n2N)cc1OC,0,12µM,?,0,0,0
CC(C)n1cnc2c(N(C)c3ccccc3)nc(N(CCN(C)C)Cc3ccccc3)nc21,?,0.93µM,4.7µM,0,0,0
CCn1c(=O)c([N+](=O)[O-])c(N2CCOCC2)c2ccccc21,0,10µM,0,0,0,0
COc1ccccc1NC(=O)N1CCC(CN2CCc3ccccc3C2)CC1,0,-,-,0,-,-
C=C(C)CN(CC)Cc1c(C(=O)N(C)CCCC)nc2ccccn12,0,9.3µM,0,0,0,0
SMILES,Sm TGR inh,Pf growth 96h,Pf growth 48h,AmpC inh detg,SARS PLP yeast,AmpC no deterg
COc1cc(N(Cc2ccccc2)Cc2ccccc2)c2ncn(C(C)C)c2c1,0,7.4µM,5.9µM,0,0,0
CCc1c(C)sc2c1CCN(C(=O)Nc1ccccc1Cl)C2c1ccc(OC)cc1 (centres undefined),0,-,-,0,-,-
CCOc1ccc(NC(=O)CN(C)C(=O)c2csc3c2CCCC3)cc1OCC,0,?,13µM,?,0,0
Fc1ccccc1CCNc1c2c(nc3ncnn13)CCCC2,0,0,0,0,0,0
O=C(CN1C(=O)NC2(CCCCCC2)C1=O)Nc1ccccc1[N+](=O)[O-],-,-,-,-,0,0
O=C(Nc1ccccc1)Nc1n[nH]c2nnc(-c3ccccc3)c(-c3ccccc3)c12,0,?,?,0,0,32µM
CCn1cc(C(=O)NCC(C)C)c(=O)c2cc(F)c(N3CCN(C)CC3)cc21,0,0,0,0,0,0
NC(=O)C1CCN(c2nc(-c3ccccc3)cs2)CC1,-,?,0,-,-,-
COc1ccc(C2CC(c3ccccc3O)=NN2C(=O)c2ccccc2)cc1OC (centres undefined),0,4.1µM,6.6µM,0,0,0
O=S(=O)(c1ccc(OCC(O)CNC23CC4CC(CC(C4)C2)C3)c(Cl)c1)N1CCOCC1 (centres undefined),0,?,10µM,0,0,0
CCOC(=O)CSc1nc2c([nH]c3ccccc32)c(=O)n1-c1ccc(OCC)cc1,0,-,-,0,-,-
COc1ccc(-c2cc(C(F)(F)F)nc(SCCC(=O)Nc3cc(C)on3)n2)cc1,0,-,0,0,-,-
CC(=O)c1cccc(NC(=O)COc2cc3oc(=O)c(CC(C)O)c(C)c3cc2Cl)c1 (centres undefined),0,10µM,?,0,0,0
COc1cc(NC(=O)c2noc3c2CC(C)CC3)c(OC)cc1Cl (centres undefined),0,-,-,0,-,-
Cn1c(CNC(=O)Nc2cccc(Cl)c2)nnc1SCc1ccccc1,0,13µM,?,0,0,0
COCc1nnc(NS(=O)(=O)c2ccc(C)cc2)s1,0,0,0,?,0,0
CCc1ccccc1NC(=O)NNC(=O)CCc1ccc(OC)cc1,0,0,?,0,0,0
CCOc1ccc(OCCn2c(S(=O)(=O)O)nc3c(N)ncnc32)cc1,0,0,0,0,0,0
CC(=O)c1ccc(NC(=O)Nc2nnc(N3CCCC(C)C3)s2)cc1 (centres undefined),0,-,-,0,-,-
Cc1ccc(S(=O)(=O)Cn2nnnc2CN2CCCC3(CCCCC3)C2)cc1,?,-,13µM,0,0,0
CC1=NN(C(N)=S)C(=O)C1N=Nc1ccccc1C (centres undefined),0,0,?,0,0,0
COc1cc(OC)c(NC(=O)CCCn2nc(C)c3c(C)n(-c4ccccc4)nc3c2=O)cc1Cl,0,-,-,0,-,-
COc1cccc(-n2c(SCc3c(C)noc3C)nnc2-c2cccc(S(=O)(=O)N(C)C)c2)c1,0,?,12µM,0,0,0
Cc1nnc(NC(=O)CSc2ccc3nnc(-c4ccccn4)n3n2)s1,0,?,?,0,0,0
c1ccc(-c2noc(CN3CCN(c4ccccc4)CC3)n2)cc1,0,7.4µM,-,?,0,0
